Screen size: about 310,000 compounds; about 1,900 (0.61%) were called active. The sample holds actives, similar compounds and a random draw of the others, so the mix is not that of the screen.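 Rule for the calls: active = plate-corrected calcium response at least 3 library SD above typical, normal starting fluorescence, not activating the receptor alone; inactive = the rest.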

These results are taken from PubChem BioAssay AID588675 (Johns Hopkins Ion Channel Center, 2011).

This test deals with Mas-related G-protein coupled receptor member X1 (Homo sapiens) (UniProt Q96LB2). The experiment in a line: allosteric enhancers of human MrgX1 signaling – HEK293 cells, Fluo-4 calcium flux, primary screen (AID 588675).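 For B-score: peak minus trough fluorescence over baseline measured at the second addition.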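 Note: compound read alongside a low EC10 to EC30 dose of BAM8-22 agonist.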 The conditions noted are these: MrgX1-HEK293, Fluo-4 calcium flux, FDSS, at 10 µM; stronger effect = higher value. For orientation: Calcium flux is commonly read through the fluorescence of an indicator in the cells.
Sequence of Mas-related G-protein coupled receptor member X1 (Homo sapiens) (Q96LB2 whole entry, looked up): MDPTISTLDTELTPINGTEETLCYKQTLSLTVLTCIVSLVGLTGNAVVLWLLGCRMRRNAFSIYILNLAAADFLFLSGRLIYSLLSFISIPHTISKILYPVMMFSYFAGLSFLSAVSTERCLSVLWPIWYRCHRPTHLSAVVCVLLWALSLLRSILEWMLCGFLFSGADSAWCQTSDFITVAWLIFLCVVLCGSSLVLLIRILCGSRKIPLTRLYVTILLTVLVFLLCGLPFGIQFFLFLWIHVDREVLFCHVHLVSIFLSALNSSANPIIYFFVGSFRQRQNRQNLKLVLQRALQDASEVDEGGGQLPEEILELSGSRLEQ
As for `Cc1nn2cc(-c3ccc(Cl)cc3)cnc2c1Br`, the B-score result was “inactive”.
In the case of `CC(C)(C)c1nc2ccccc2c(=O)n1N1C(=O)c2ccccc2C1=O` it was “inactive”.
The result for `Cc1ccc(NS(=O)(=O)c2cn(C)c(=O)n(C)c2=O)c(C)c1` reads “inactive”; that for `O=C(c1cccc([N+](=O)[O-])c1)N1CCN(C(=O)c2ccco2)CC1`, “inactive”; that for `COc1ccc(-c2cc(C(=O)NC(Cc3c[nH]c4ccccc34)C(=O)O)c(C)o2)cc1OC` (configuration not stated), “inactive”.
In the case of `COc1cccc(-c2cnc(OC(C)(C)C)nc2OC(C)(C)C)c1` it was 6.93 (active).
`COc1cc2c(cc1OC)C(c1ccccc1Br)NC(=O)C2` (configuration not stated): the B-score result was “inactive”.
The result for `COc1ccc(CCNC(=O)C(=O)NCc2ccccc2C)cc1OC` reads “inactive”.
The result for `Cc1cc(C(=O)N2CCC(C(=O)O)CC2)c(C(F)(F)F)o1` reads “inactive”.
Turning to `Cn1c(=O)n(C)c2cc(S(=O)(=O)N3CCCc4ccccc43)ccc21`, the B-score entry was “inactive”.
For `CC(=O)Nc1cccc(OCC(=O)/C=C2\N(C)c3ccccc3C2(C)C)c1`, the B-score was 6.96 (active).
In the case of `Cc1ccc(N2CC(C(=O)Nc3cc(Cl)ccc3-n3cncn3)CC2=O)cc1` (configuration not stated) it was “inactive”; in that of `COc1ccc(CCNC(=O)c2ccccc2-c2ccccc2C(=O)O)cc1OC`, “inactive”.
In the case of `COc1ccccc1CNS(=O)(=O)c1c(C)[nH]c(C)c1C(=O)N1CCCCC1` it was “inactive”; in that of `O=C(NC1C2CC3CC(C2)CC1C3)c1ccc(N2CCNCC2)c([N+](=O)[O-])c1` (configuration not stated), “inactive”; in that of `COc1ccc(C(=O)NNC(=S)NC(=O)c2ccccc2)cc1`, “inactive”.
In the case of `Cc1ccc(-c2cc(C(=O)N/N=C/C=C/c3ccccc3)n[nH]2)o1`, the B-score result was “inactive”.
In the case of `Cc1c(CCC(=O)O)c(=O)oc2cc3occ(-c4ccccc4)c3cc12` it was 7.5 (active); in that of `Cc1cccc(N(C)C(=O)c2cc(S(=O)(=O)N3CCCCC3)c[nH]2)c1`, “inactive”; in that of `COC(=O)Cn1c(=NC(=O)c2cc(OC)c(OC)c(OC)c2)sc2cc(OC)ccc21`, “inactive”.
In the case of `CCOc1ccc2[nH]c(=O)c(CN(CCCO)S(=O)(=O)c3ccc(F)cc3)cc2c1` it was “inactive”; in that of `CN1C(=O)CC(c2ccccc2)C1=O` (configuration not stated), “inactive”; in that of `CCOCc1nnc(NC(=O)CSc2ccc(C)cc2)s1`, “inactive”.
As to `CC1CCCC(C)N1/N=C/c1ccccc1OC(F)F` (configuration not stated), the B-score entry was “inactive”.
Consider `CC(=O)N1N=C(c2ccncc2)OC1(Cc1ccccc1)Cc1ccccc1`, for which the B-score is 7.85 (active).
On to `CC(=O)N/N=C/c1cc2c(cc1[N+](=O)[O-])OCO2`, for which the B-score entry was “inactive”.
`CN(C)c1ccc(Nc2c3c4c(cccc4n(C)c2=O)C(=O)c2ccccc2-3)cc1`: the B-score result is “inactive”.
Regarding `Cc1ccc(NS(=O)(=O)c2ccc(-c3coc(C)n3)cc2)c(C)c1`, the B-score result is “inactive”.
As for `CC1=C(C/C=C(\C)CCCC(C)CCCC(C)CCCC(C)C)C(=O)c2ccccc2C1=O` (configuration not stated), the B-score result was “inactive”.
Take `COc1ccc(C2c3[nH]c4ccccc4c3CCN2CCCn2cccn2)cc1C` (configuration not stated): the B-score entry was “inactive”.
The result for `O=C(NCC(=O)N1CCCC(C(F)(F)F)C1)c1ccccc1F` (configuration not stated) reads “inactive”; that for `Cc1csc(=Nc2ccccc2)n1CCO`, “inactive”.
Turning to `CCOc1ccc(NC(=O)CCS(=O)(=O)c2ccc3c(c2)CCCN3C(=O)CC)cc1`, the B-score entry was “inactive”.
`CC(=O)Nc1ccc(Nc2c([N+](=O)[O-])cc(S(C)(=O)=O)cc2[N+](=O)[O-])cc1`: the B-score result was “inactive”.
In the case of `O=C(/C=C/c1ccc(OCc2c(F)cccc2Cl)cc1)N1CCOCC1` it was “inactive”.
Turning to `CCOC(=O)N1CCN(C(=O)COCc2cc(-c3ccc4c(c3)OCO4)on2)CC1`, the B-score was 6.93 (active).
For `COc1cccc(NC(=O)NCCN2CCCCC2)c1`, the B-score entry is “inactive”.
As to `c1ccc(-c2ccc3c(c2)NC(C2Nc4cc(-c5ccccc5)ccc4O2)O3)cc1` (configuration not stated), the B-score entry is “inactive”.
Consider `COc1ccc(CN(C)C(=O)Cc2ccsc2)c(OC)c1OC`, for which the B-score result is “inactive”.
The result for `O=C(Oc1ccc(C(=S)N2CCOCC2)cc1)c1ccc(F)cc1` reads 12.3 (active); that for `CC(C)C(=O)NCC(c1cccs1)S(=O)(=O)c1ccc(F)cc1` (configuration not stated), “inactive”; that for `Cc1ccc2c(c1)C1CN(C)CCC1N2S(=O)(=O)c1ccc(Oc2ccc([N+](=O)[O-])cc2)cc1` (configuration not stated), “inactive”.
On to `NC(=O)c1ccc(Nc2ccc3nonc3c2[N+](=O)[O-])cc1`, for which the B-score result is “inactive”.
Regarding `CCCC(=O)Nc1ncnc2c1ncn2[C@@H]1O[C@@H]2OP(=O)(O)OC[C@H]2[C@H]1OC(=O)CCC`, the B-score result is “inactive”.
The result for `COc1ccc(C2=CC(c3cccc(OC)c3)n3nnnc3N2)cc1` (configuration not stated) reads “inactive”.
For `CCC(=O)Nc1nc(C)c(C(=O)Nc2cccc(Cl)c2)s1`, the B-score result is “inactive”.
With `Cc1cc2ncn(CCCCOc3ccccc3)c2cc1C`, the B-score is 10.8 (active).
As for `O=C(NCCCc1ccccc1)C1CCC(CNc2c(N3CCCCC3)c(=O)c2=O)CC1` (configuration not stated), the B-score entry is “inactive”.
On to `CCOCc1nnc(NC(=O)CCC2CCCCC2)s1`, for which the B-score is 7.99 (active).
Consider `Cc1cccc[n+]1CC(=O)c1ccccc1`, for which the B-score result was “inactive”.
In the case of `Cc1nn(C(=O)c2ccoc2C)c(N)c1-c1ccccc1` it was 15.4 (active); in that of `C/C(=N\NC(=O)CC(C)C)c1c(C(F)(F)F)[nH]n(-c2nc3ccccc3s2)c1=O`, “inactive”.
Turning to `COc1ccc([N+](=O)[O-])cc1-c1nc2ccccc2nc1-c1ccccc1`, the B-score result was “inactive”.
`Cc1cccc(NC(=O)CCN2CC(C)CC(C)C2)c1` (configuration not stated): the B-score result is “inactive”.
With `Cn1cnnc1Sc1ccc(S(C)(=O)=O)cc1[N+](=O)[O-]`, the B-score is 12.1 (active).
The result for `Cc1ccc(SCC(=O)c2cc(C)c(OC(=S)N(C)C)c(C)c2)cc1` reads “inactive”; that for `COC(=O)c1ccc(/C=N/NC(=O)C(=O)N2CCCCCC2)cc1`, “inactive”; that for `O=C(NCc1ccccc1)C1=C[C@@H](C2CCCCC2)C[C@@H](OCc2ccc(CO)cc2)O1`, “inactive”.
Take `COC1(C2=NCCN2)COc2ccccc2O1` (configuration not stated): the B-score result was “inactive”.
The result for `CC(C)=CCC/C(C)=C/C(=O)O` reads “inactive”.
The result for `O=C1NC2(CCCCCC2)C(=O)N1CCS(=O)(=O)Oc1ccccc1` reads “inactive”; that for `CCOc1ccc(NC(=O)N2CC=C(n3c(=O)[nH]c4ccccc43)CC2)cc1`, 7.16 (active); that for `O=C(Nc1ccc(F)cc1)N1CCN(c2ccc(F)cc2)CC1`, “inactive”.
As to `O=C(c1ccccc1)C(Cn1cncn1)C(Sc1ccccc1)c1ccccc1` (configuration not stated), the B-score entry was “inactive”.
In the case of `COc1cc(S(=O)(=O)N(Cc2cccs2)C2CC2)ccc1-n1cnnn1` it was “inactive”; in that of `Cc1cc(NC(=O)OC(C)C)ccc1-c1ccc(NC(=O)OC(C)C)cc1C`, “inactive”; in that of `Cc1ccc2c(c1)c1ncn(Cc3ccc(F)cc3)c(=O)c1n2C`, “inactive”.
With `CCOC(=O)Cc1csc(NC(=O)CN(C)S(=O)(=O)c2ccc3c(c2)CCC(=O)N3)n1`, the B-score result is “inactive”.
The result for `COc1ccc(-c2ccc(Nc3ccc(S(=O)(=O)N4CCCC4)cc3)nn2)cc1OC` reads “inactive”.
The result for `Cc1c(C(=O)N2CCN(c3ccc(F)cc3)CC2)oc2c1C(=O)CCC2` reads 7.4 (active); that for `COc1cc(/C=C(\C#N)c2nc3c(s2)CC(C)CC3)ccc1O` (configuration not stated), 15.1 (active); that for `O=C1CCC(Cc2ccccc2)N1` (configuration not stated), “inactive”.
Regarding `C=CCn1cc(Cl)cc(C(=O)Nc2ccccc2)c1=O`, the B-score entry is “inactive”.
The result for `CCC(C)c1ccc(O)c(/C=N/O)c1` (configuration not stated) reads 6.88 (active); that for `CCCCOc1ccc(N(CC(=O)NC(C)C)C(=O)CCC(=O)Nc2ccccn2)cc1`, “inactive”; that for `Cc1ccc(-n2ccc(=O)c(C(=O)O)n2)cc1`, “inactive”.
Take `CCN1CCCC1CNC(=O)c1cc2cc(OC)c(OC)cc2[nH]1` (configuration not stated): the B-score entry was “inactive”.
The result for `CC1(C(=O)N/N=C/c2cc3c(cc2Br)OCO3)CC1(Br)Br` (configuration not stated) reads 8.54 (active); that for `CCOc1cc(/C=C(\C#N)c2nc(-c3cccs3)c(NC(C)=O)s2)ccc1O`, “inactive”.
As to `Cc1ccc(S(=O)(=O)N2CCC(C(=O)NCCC3=CCCCC3)CC2)cc1C`, the B-score entry was “inactive”.
As to `COC(=O)c1ccc(CN2CCN(CCCc3ccccc3)C(CCO)C2)cc1` (configuration not stated), the B-score entry is “inactive”.
Turning to `COc1ccccc1OCCOc1ccc(/C=C2\C(=N)N3N=C(C)SC3=NC2=O)cc1`, the B-score entry was “inactive”.
Turning to `Cc1cccc(C(=O)OCC(=O)Nc2ccc(F)cc2)c1`, the B-score entry is “inactive”.
In the case of `COC(=O)c1ccc(NC(=O)C(C)N2C(=O)c3ccccc3C2=O)cc1` (configuration not stated) it was “inactive”.
The result for `Fc1ccccc1/C=C1\CCCC2=C1Nc1ncnn1C2c1ccccc1F` (configuration not stated) reads 7.46 (active).
Regarding `CCc1ccc(N(CC(=O)Nc2sc3c(c2C(=O)OC)CCCC3)S(C)(=O)=O)cc1`, the B-score was 8.16 (active).
The result for `CC(OC(=O)CNS(=O)(=O)/C=C/c1ccccc1)C(=O)Nc1ccc(S(=O)(=O)N2CCCC2)cc1` (configuration not stated) reads “inactive”; that for `Cc1c(C(=O)N2CC(C)OC(C)C2)sc2nc(-c3ccccc3)cn12` (configuration not stated), “inactive”.
In the case of `CS(=O)(=O)c1ccc2c(c1)SC1=NC(=O)/C(=C/c3ccco3)C(=N)N12` it was “inactive”.
For the compound `O=C(NCc1ccccc1Cl)c1ccc2c(=O)n(CC3CCCO3)c(=S)[nH]c2c1` (configuration not stated), the B-score entry is “inactive”.
In the case of `COc1ccccc1NC(=O)N1CCCC1C(=O)NCc1cccs1` (configuration not stated) it was “inactive”; in that of `Cc1c(Cl)cccc1NC(=S)N(Cc1ccccc1)Cc1cccnc1`, “inactive”.
The result for `S=C(NCCC1=CCCCC1)Nc1ccccc1` reads “inactive”; that for `O=C(Nc1cccc(Cl)c1)c1cncn1-c1ccc(F)cc1`, 12.5 (active).
The result for `N#CCC(=O)NC1CCC(CC2CCC(NC(=O)CC#N)CC2)CC1` (configuration not stated) reads “inactive”; that for `Oc1ccc(C2Nc3cccc4cccc(c34)N2)cc1`, “inactive”.
With `CCCCn1c(N)c(N(CCOC)C(=O)COc2c(C)cccc2C)c(=O)[nH]c1=O`, the B-score entry was “inactive”.
In the case of `C/C(=N\Nc1ncc(Cl)cc1Cl)c1ccc(S(=O)(=O)NCc2ccco2)cc1` it was “inactive”; in that of `CS(=O)(=O)C1=NN2C(=N)/C(=C\c3ccc(OCCOc4ccccc4)cc3)C(=O)N=C2S1`, “inactive”.
The result for `CC[C@H](C)[C@@H](C(=O)N1CCNCC1)n1cc([C@@H](N)Cc2ccc(O)cc2)nn1` reads “inactive”; that for `Cc1ccc(OC(=O)c2cc3ccccc3o2)cc1`, 6.5 (active); that for `Fc1ccc(COc2ccc(-c3nnco3)cc2)cc1`, “inactive”.
In the case of `CCCc1ccc(OCC(=O)NNC(=S)NC(=O)c2ccco2)cc1`, the B-score is 11.9 (active).
The result for `COCCn1c(CN2CCC(Cc3ccccc3)CC2)nc2c1c(=O)n(C)c(=O)n2C` reads “inactive”; that for `COc1ccc(-c2cc(C(F)(F)F)nc(NCc3cccnc3)n2)cc1`, “inactive”.
In the case of `OCCn1c(-c2ccccc2)csc1=Nc1ccccc1` it was 14.7 (active); in that of `Cc1cccc(NC(=O)C(C)SCc2ccccc2)c1` (configuration not stated), “inactive”.
